Records with an inconclusive call do not appear. Where a call stands in place of a potency, no number is given. The source made the active and inactive calls. The call rests on the fitted dose curve; in most records, active means well fitted cell-killing curve with a large enough effect; inconclusive means small, poorly fitted or top-dose-only effect, or effect the other way; inactive means no such curve, though single readings can be large or run the other way.
experiment: Quantitative High-Throughput drug screen in 47 multiple myeloma cell lines against the NCATS MIPE library collection: KMS26_JCRB cell viability assay (AID 1918975); details: KMS26 myeloma cells viability, CellTiter-Glo ATP, 48 h; series mostly up to 45.8 µM; further: nearly all actives have a fitted effect of over 45% in size
Excerpt: PI: Beverly A. Mock Ph.D.
Laboratory of Cancer Biology and Genetics,
Center for Cancer Research, National Cancer Institute,
National Institute of Health, Bethesda, Maryland
Drug resistance and disease progression are common in multiple myeloma (MM) patients, underscoring the need for new therapeutic combinations. […] We hypothesized that effective combinations would reduce MYC expression and enhance p16 activity. […] These preclinical data identify potentially useful drug combinations for evaluation in drug-resistant MM and reveal potential mechanisms of combined drug sensitivity.
Described herein is the primary MIPE qHTS used to cherrypick compounds. Validated compounds were then further tested for potential synergistic activiy.
[1] Peat TJ, Gaikwad SM, Dubois W, Gyabaah-Kessie N, Zhang S, Gorjifard S, Phyo Z, Andres M, Hughitt VK, Simpson RM, Miller MA, Girvin AT, Taylor A, Williams D, D'Antonio N, Zhang Y, Rajagopalan A, Flietner E, Wilson K, Zhang X, Shinn P, Klumpp-Thomas C, McKnight C, Itkin Z, Chen L, Kazandijian D, Zhang J, Michalowski AM, Simmons JK, Keats J, Thomas CJ, Mock BA. Drug combinations identified by high-throughput screening promote cell cycle transition and upregulate Smad pathways in myeloma. Cancer Lett. 2023 Aug 1;568:216284. doi: 10.1016/j.canlet.2023.216284. Epub 2023 Jun 24. PMID: 37356470; PMCID: PMC10408729.
SEQUENCE No. (e.g., 1, 2, 3, etc.); […] (e.g., Cells, Incubation, Reagent, etc.); VALUE and DESCRIPTION.
1; Cells; 5 uL; white, solid bottom 1536-well Greiner assay plate.
2; Compounds; 23 nL; Kalypsis pin tool (Wako USA) equipped with a 1536-well pin head to transfer to the assay plates.
3; Incubation; 48 hours; 37C incubation.
4; Reagent;5uL; CellTiter Glo (Promega).
5; Detector; 425V; Luminescence; Viewlux PerkinElmer.
NOTES (numbers refer to Sequence numbers above)
1. The cell-based screening methods employed in this study were like those previously published. Briefly, the corresponding myeloma cell lines were screened in 1,536-well plates with 500 cells, 5-uL per well for inhibition of cell viability (assessed by measuring ATP levels with CellTiterGlo).
2. NCATS MIPE 4.0 library of approved and investigational drugs were added using the Kalypsis pin tool. Wells treated with DMSO only for 100% viability and media only wells for 0% viability were used as controls.
3. The assay plates were covered and incubated for 48 hours in a 37C, 5% CO2 incubator with controlled humidity.
4. After 48 hours, CellTilter-GloTM luminescent substrate mix (Promega) reagent was added to the assay plate and plates we incubated for 5 min at room temperature.
5. Signal was measured as median relative luminescence units on a ViewLux (PerkinElmer) multiplate reader.
[1] Heske CM, Davis MI, Baumgart JT, Wilson K, Gormally MV, Chen L, Zhang X, Ceribelli M, Duveau DY, Guha R, Ferrer M, Arnaldez FI, Ji J, Tran HL, Zhang Y, Mendoza A, Helman LJ, Thomas CJ. Matrix Screen Identifies Synergistic Combination of PARP Inhibitors and Nicotinamide Phosphoribosyltransferase (NAMPT) Inhibitors in Ewing Sarcoma. Clin Cancer Res. 2017 Dec 1;23(23):7301-7311. doi: 10.1158/1078-0432.CCR-17-1121. Epub 2017 Sep 12. PMID: 28899971; PMCID: PMC6636827.
Potency means the concentration at half of the fitted maximal effect.

| Structure (SMILES) | Potency |
| --- | --- |
| O=C(NC1CCOCC1)c1ccc(-c2cc(-c3cn[nH]c3-c3ccccn3)ccn2)cc1 | inactive |
| c1ccc2c(Cc3c[nH]c4ccccc34)c[nH]c2c1 | 4.69 µM (active) |
| COc1ccc(Cc2ccc(NC(N)=O)cc2)cc1-c1cccc(Cl)c1 | inactive |
| CCCCCN(C)CCC(O)(P(=O)(O)O)P(=O)(O)O | inactive |
| OC[C@H]1O[C@@H](n2cnc3c2NC=NC[C@@H]3O)C[C@H]1O | inactive |
| COc1ccc(-c2nc(N3CCOCC3)c3sc(CN(C)c4ncc(C(=O)NO)cn4)cc3n2)cn1 | 0.0264 µM (active) |
| C[C@]12CCC3c4ccc(O)cc4CCC3C1CCC2=O (stereo not given in full) | 3.32 µM (active) |
| CC(C)(C)c1cc(C(=O)O)c(NC(=O)Nc2ccc3[nH]ncc3c2)s1 | inactive |
| O=C(O)[C@H]1O[C@H](Oc2cc3oc(-c4ccccc4)cc(=O)c3c(O)c2O)[C@H](O)[C@@H](O)[C@H]1O | 20.9 µM (active) |
| C[N+]1(C)[C@@H]2CC(OC(=O)[C@H](CO)c3ccccc3)C[C@H]1[C@H]1O[C@@H]12 (stereo not given in full) | inactive |
| CCS(=O)(=O)N1CC(CC#N)(n2cc(-c3ncnc4[nH]ccc34)cn2)C1 | 16.6 µM (active) |
| CC#CCn1c(N2CCC[C@@H](N)C2)nc2c1c(=O)n(Cc1nc(C)c3ccccc3n1)c(=O)n2C | inactive |
| O=C1c2ccccc2-[n+]2ccc3c([nH]c4ccccc43)c21 | 2.35 µM (active) |
| NC[C@@H]1O[C@@H](O[C@H]2[C@@H](O)[C@H](O[C@@H]3[C@@H](O)[C@@H](N)C[C@H](N)[C@H]3O[C@H]3O[C@H](CN)[C@@H](O)[C@@H](O)[C@H]3N)O[C@H]2CO)[C@H](N)[C@@H](O)[C@@H]1O | inactive |
| CNC(=O)c1ccc2cc(C3(O)CCn4cncc43)ccc2c1 (stereo not given) | inactive |
| Cc1[nH]c(C=C2C(=O)Nc3ccc(S(=O)(=O)Cc4c(Cl)cccc4Cl)cc32)c(C)c1C(=O)N1CCC[C@H]1CN1CCCC1 | 23.5 µM (active) |
| C[C@H]1[C@H](NC(=O)C(=NOC(C)(C)C(=O)O)c2csc(N)n2)C(=O)N1S(=O)(=O)O | inactive |
| CC(C)=CC[C@@H](O)C1=CC(=O)c2c(O)ccc(O)c2C1=O | 0.418 µM (active) |
| COc1ccc(-c2cc(=O)c3c(O)cc(O)cc3o2)cc1O | 5.9 µM (active) |
| O=C(CCc1ccc(O)cc1)c1c(O)cc(O)cc1O[C@@H]1O[C@H](CO)[C@H](O)[C@H](O)[C@H]1O | inactive |

| Structure (SMILES) | Potency |
| --- | --- |
| CC(C)n1nc(-c2ccc3oc(N)nc3c2)c2c(N)ncnc21 | 0.132 µM (active) |
| O=c1cc(N2CCOCC2)oc2c(-c3cccc4c3sc3ccccc34)cccc12 | 20.9 µM (active) |
| O=C1c2c(O)cc(O)cc2O[C@H](c2cc(O)c(O)c(O)c2)[C@H]1O | 20.9 µM (active) |
| Cc1ccc(C(=O)Nc2cccc(C(F)(F)F)c2)cc1Nc1nc(-c2cccnc2)nc2c1cnn2C | 13.2 µM (active) |
| CCOC1OC(=O)C[C@H]1NC(=O)[C@@H]1CCCN1C(=O)[C@@H](NC(=O)c1ccc(N)c(Cl)c1)C(C)(C)C (stereo not given in full) | inactive |
| CCn1c(C(=O)N(C2CC2)C2CC2)cc2c3c(ncn3C)c(Nc3cc(C)n(C)n3)nc21 | inactive |
| C[C@]12CC[C@@H]3c4ccc(O)cc4C[C@@H](CCCCCCCCCS(=O)CCCC(F)(F)C(F)(F)F)[C@H]3[C@H]1CC[C@H]2O (stereo not given in full) | inactive |
| CO[C@H]1C[C@@H]2CC[C@@H](C)[C@@](O)(O2)C(=O)C(=O)N2CCCC[C@@H]2C(=O)O[C@H]([C@@H](C)C[C@@H]2CC[C@H](O)[C@H](OC)C2)CC(=O)[C@H](C)C=C(C)[C@@H](O)[C@@H](OC)C(=O)[C@H](C)C[C@H](C)C=CC=CC=C1C | inactive |
| O=C1NC(=O)C(=Cc2ccc3c(c2)OC(F)(F)O3)S1 | 18.7 µM (active) |
| Nc1ncnc2c1ncn2[C@@H]1O[C@@H](CO)[C@H](O)[C@H]1O | inactive |
| OC[C@H]1O[C@@H](Oc2cc(O)cc(C=Cc3ccc(O)cc3)c2)[C@H](O)[C@@H](O)[C@H]1O | inactive |
| Oc1ccc(C2=Cc3ccc(O)cc3OC2)cc1 | 8.33 µM (active) |
| CC(C)(C)COc1ccc(-n2cc(C(=O)O)cn2)cc1C#N | inactive |
| CC(C)(C)OC(=O)N[C@H]1CCCCCC=C[C@@H]2C[C@@]2(C(=O)NS(=O)(=O)C2CC2)NC(=O)[C@@H]2C[C@@H](OC(=O)N3Cc4cccc(F)c4C3)CN2C1=O | inactive |
| CC[C@H]1OC(=O)[C@H](C)[C@@H](O[C@H]2C[C@@](C)(OC)[C@@H](O)[C@H](C)O2)[C@H](C)[C@@H](O[C@@H]2O[C@H](C)C[C@H](N(C)C)[C@@H]2O)[C@](C)(O)C[C@@H](C)CN(C)[C@H](C)[C@@H](O)[C@]1(C)O | inactive |
| CC(=O)Oc1cc2c(s1)CCN(C(C(=O)C1CC1)c1ccccc1F)C2 (stereo not given) | 2.96 µM (active) |
| C[C@]12CC[C@@H]3c4ccc(O)cc4CC[C@H]3[C@H]1C[C@@H](O)[C@H]2O | 0.0418 µM (active) |
| Cc1ccc(C(C)(O)c2nc3ccccc3s2)c(C)c1 (stereo not given) | inactive |
| CC(=O)N(C)C1(c2ccccc2)CCN(CCC[C@]2(c3ccc(Cl)c(Cl)c3)CCCN(C(=O)c3ccccc3)C2)CC1 | 20.9 µM (active) |
| CC(C)(Cc1ccc2ccccc2c1)NC[C@@H](O)COc1cccc(Cl)c1C#N | inactive |

— PubChem BioAssay (NCATS)
